Measured values from PubChem BioAssay (NCATS).
Results filed as inconclusive are left out. A call without a number means that no potency is given here. The source made the active and inactive calls. The call rests on the fitted dose curve; in most records, active means well fitted inhibition curve with a large enough effect; inconclusive means small, poorly fitted or top-dose-only effect; inactive means no such curve, though single readings can be large or run the other way.

target: Cytochrome P450 3A7 (Homo sapiens) (UniProt P24462); assay: Cytochrome P450 family 3 subfamily A member 7 (CYP3A7) small molecule antagonists: luciferase biochemical qHTS assay (AID 1963596); details: P450-Glo CYP3A7 enzyme luminescence, 1 h; series mostly up to 57.4 µM; further: nearly all actives have a fitted effect of over 40% in size
Sequence (P24462 whole entry, looked up): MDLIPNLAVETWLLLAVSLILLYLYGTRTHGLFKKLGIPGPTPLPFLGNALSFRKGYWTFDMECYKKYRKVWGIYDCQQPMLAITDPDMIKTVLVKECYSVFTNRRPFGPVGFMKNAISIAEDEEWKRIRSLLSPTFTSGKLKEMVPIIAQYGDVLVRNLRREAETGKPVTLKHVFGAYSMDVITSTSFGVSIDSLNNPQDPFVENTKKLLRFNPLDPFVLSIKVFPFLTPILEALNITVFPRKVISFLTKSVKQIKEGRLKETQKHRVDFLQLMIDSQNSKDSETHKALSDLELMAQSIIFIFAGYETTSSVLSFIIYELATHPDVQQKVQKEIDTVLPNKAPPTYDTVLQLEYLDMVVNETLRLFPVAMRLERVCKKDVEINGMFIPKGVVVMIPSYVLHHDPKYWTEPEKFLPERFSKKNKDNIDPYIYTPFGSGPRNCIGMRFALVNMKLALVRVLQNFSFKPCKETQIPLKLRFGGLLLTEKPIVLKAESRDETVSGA
Outline: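 Biochemical CYP3A7 activity measured with P450-Glo system: luciferin formed from proluciferin substrate in NADPH-driven reaction (1 h, room temperature) after 10 min compound preincubation. Signal in relative luminescence units.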

SMILES	Potency
Nc1c2c(nc3ccccc13)CCCC2	inactive
CCCCCCCC(=O)OCC(O)CO (stereo not given)	inactive
c1ccc2c(CC3=NCCN3)cccc2c1	inactive
O=c1[nH]cnc2c1ncn2[C@@H]1O[C@H](CO)[C@@H](O)[C@H]1O	inactive
CCn1cc(C(=O)O)c(=O)c2ccc(C)nc21	inactive
NS(=O)(=O)c1ccc(Cl)c(S(N)(=O)=O)c1	inactive
O=c1ccc2ccccc2o1	inactive
CCCCc1ccc2nc(NC(=O)OC)[nH]c2c1	inactive
CCN(CC)C(=O)C1CN2CCc3cc(OC)c(OC)cc3C2CC1OC(C)=O (stereo not given)	inactive
O=C(CO)N1CCC(c2[nH]nc(-c3ccc(Cl)cc3)c2-c2ccncn2)CC1	inactive
CCCCCCCC(=O)OCC(COC(=O)CCCCCCC)OC(=O)CCCCCCC	inactive
O=C(CCCl)NCc1ccccc1	inactive
CN(Cc1cnc2nc(N)nc(N)c2n1)c1ccc(C(=O)N[C@@H](CCC(=O)O)C(=O)O)cc1	inactive
N=C(N)c1ccc2cc(OC(=O)c3ccc(N=C(N)N)cc3)ccc2c1	inactive
CCCCCCCCCCCCCCCC(=O)O	inactive
Cc1ccnc(NS(=O)(=O)c2ccc(N)cc2)n1	inactive
NC(=O)NC(=O)Cc1ccccc1	inactive
Cc1ncc([N+](=O)[O-])n1C	inactive
CC1CCN(CCCC(=O)c2ccc(F)cc2)CC1	inactive
CC(=O)NS(=O)(=O)c1ccc(N)cc1	inactive

SMILES	Potency
CC(C)NCC(O)COc1ccc(CCOCC2CC2)cc1 (stereo not given)	inactive
OCc1cccnc1	inactive
CCN(CC)CCN	inactive
CC(C)CCCC(C)CCCC(C)CCCCC(C)CCCC(C)CCCC(C)C (stereo not given)	inactive
O=C(O)c1ccccc1Nc1cc(Cl)ccc1C(=O)O	inactive
Nc1ncn([C@H]2C[C@H](O)[C@@H](CO)O2)c(=O)n1	inactive
CC(=O)OC[C@H]1O[C@@H](OC(C)=O)[C@H](OC(C)=O)[C@@H]1OC(C)=O	inactive
O=c1[nH]c(=O)n([C@H]2C[C@H](O)[C@@H](CO)O2)cc1Br	inactive
CCN(CC)CC(=O)Oc1ccc(NC(C)=O)cc1	inactive
O=C(Nc1ccc(Cl)cc1)Nc1ccc(Cl)c(Cl)c1	inactive
CCN(CC)C(=O)c1ccc(O)c(OC)c1	inactive
CCCC(=O)O[C@]1(C(=O)CO)CC[C@H]2[C@@H]3CCC4=CC(=O)CC[C@]4(C)[C@H]3[C@@H](O)C[C@@]21C	inactive
CC1CCc2cc(F)cc3c(=O)c(C(=O)O)cn1c23 (stereo not given)	inactive
C[N+](C)(C)CCOC(=O)CCC(=O)OCC[N+](C)(C)C	inactive
CC12CC3CC(C)(C1)CC(N)(C3)C2	inactive
NCCS	inactive
Oc1ccccc1C=NCc1ccccc1	inactive
CN1CCN(c2ccc(OC(F)(F)F)c(Nc3ncc4c(n3)-c3c(c(C(N)=O)nn3CCO)CC4)c2)CC1	inactive
NCC1CCC(C(=O)Oc2ccc(CCC(=O)O)cc2)CC1 (stereo not given)	inactive
O=C1NC(O)CCN1[C@@H]1O[C@H](CO)[C@H](O)[C@H]1O (stereo not given in full)	inactive
